In PubChem BioAssay (NCATS):
Records with an inconclusive call do not appear. The source made the active and inactive calls. The call rests on the fitted dose curve; in most records, active means well fitted inhibition curve with a large enough effect; inconclusive means small, poorly fitted or top-dose-only effect; inactive means flat fitted curve, though single readings scatter.
On the % scale 0 is the no-effect control and ±100 the full control effect.

What follows are compounds tested on KB-3-1 (assay: Cytotoxic Profiling of Annotated Libraries Using Quantitative High-Throughput Screening (AID 1296008; further: nearly all actives have a fitted effect of over 60% in size)). Settings: Five cell lines viability, CellTiter-Glo ATP luminescence, 48-72 h; max response: stronger effect = lower value.
Procedure, shortened: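 Cytotoxicity was measured as CellTiter-Glo ATP luminescence, read after 10 min at room temperature. Compound treatment of the cells lasted 48 or 72 hr at 37 degrees Celsius in a qHTS format.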
In the case of `CC(O)CN(C)C` (stereo not given), the max response is reported as -6.37% (inactive).
For `CCN(CC)C(=O)c1cccnc1`, the max response was -8.56% (inactive).
With `CNCC(=O)N[C@@H](CCCN=C(N)N)C(=O)N[C@H](C(=O)N[C@@H](Cc1ccc(O)cc1)C(=O)N[C@H](C(=O)N[C@@H](Cc1cnc[nH]1)C(=O)N1CCC[C@H]1C(=O)N[C@@H](C)C(=O)O)C(C)C)C(C)C` the max response was 1.41% (inactive).
For `O=C(O)COc1ccccc1/C=N/NC(=O)c1ccncc1`, the max response was 4.6% (inactive).
`COc1cc2c(cc1OC)[C@@H](c1ccccc1)CN(C)CC2` was tested, and the max response was -3.02% (inactive).
With `FC(F)(F)COCC(F)(F)F` the max response was -9.66% (inactive).
For `CC(C)C[C@H](NC(=O)[C@@H](Cc1c[nH]c2ccccc12)NC(=O)[C@H](Cc1ccc(O)cc1)NC(=O)[C@H](CO)NC(=O)[C@H](Cc1c[nH]c2ccccc12)NC(=O)[C@H](Cc1cnc[nH]1)NC(=O)[C@@H]1CCC(=O)N1)C(=O)N[C@@H](CCCN=C(N)N)C(=O)N1CCC[C@@H]1C(=O)NCC(N)=O`, the max response was 0.539% (inactive).
`CCCCCCCCCCCCCCCCOCCOCCOCCOCCOCCOCCOCCOCCOCCOCCOCCOCCOCCOCCOCCOCCOCCOCCOCCOCCO` was tested, and the max response was -16.1% (inactive).
`O=C(Cc1cccs1)N[C@@H]1C(=O)N2C(C(=O)[O-])=C(C[n+]3ccccc3)CS[C@H]12` was tested, and the max response was 6.88% (inactive).
For `NC[C@H]1O[C@H](O[C@H]2[C@H](O)[C@@H](O[C@H]3O[C@H](CO)[C@@H](O)[C@H](N)[C@H]3O)[C@H](N)C[C@@H]2N)[C@H](N)C[C@@H]1O`, the max response was -4.68% (inactive).
